Molecules are shown by their SMILES. Calls of active or inactive are those of the source. Rule for the calls: active = hit-call score of the fitted dose curve at least 0.9, where 1 is the maximum; inactive = score below 0.9.

Sequence of Hypoxia-inducible factor 1-alpha (Homo sapiens) (Q16665 whole entry, looked up): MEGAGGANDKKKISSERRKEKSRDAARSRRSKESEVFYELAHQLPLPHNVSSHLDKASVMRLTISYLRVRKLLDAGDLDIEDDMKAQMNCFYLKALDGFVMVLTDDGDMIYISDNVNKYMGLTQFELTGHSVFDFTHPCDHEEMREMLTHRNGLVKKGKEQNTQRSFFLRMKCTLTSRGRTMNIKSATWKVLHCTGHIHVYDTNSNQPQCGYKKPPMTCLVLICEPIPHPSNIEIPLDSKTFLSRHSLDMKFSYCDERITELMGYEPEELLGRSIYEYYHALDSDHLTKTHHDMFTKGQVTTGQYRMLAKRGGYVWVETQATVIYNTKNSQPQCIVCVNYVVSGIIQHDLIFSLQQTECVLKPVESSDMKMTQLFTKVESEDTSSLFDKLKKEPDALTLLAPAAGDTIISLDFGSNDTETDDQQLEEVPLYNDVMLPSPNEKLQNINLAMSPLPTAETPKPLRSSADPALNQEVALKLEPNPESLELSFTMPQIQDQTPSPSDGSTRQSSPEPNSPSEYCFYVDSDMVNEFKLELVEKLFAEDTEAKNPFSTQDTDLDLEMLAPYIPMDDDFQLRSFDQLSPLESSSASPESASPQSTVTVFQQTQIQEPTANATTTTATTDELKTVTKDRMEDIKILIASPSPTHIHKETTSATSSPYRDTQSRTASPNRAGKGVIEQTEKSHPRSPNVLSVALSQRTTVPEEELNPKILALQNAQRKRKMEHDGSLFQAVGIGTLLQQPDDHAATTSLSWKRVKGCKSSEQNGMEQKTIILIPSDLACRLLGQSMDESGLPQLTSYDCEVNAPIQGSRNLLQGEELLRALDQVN
Sequence of Hepatocyte nuclear factor 6 (Homo sapiens) (Q9UBC0 whole entry, looked up): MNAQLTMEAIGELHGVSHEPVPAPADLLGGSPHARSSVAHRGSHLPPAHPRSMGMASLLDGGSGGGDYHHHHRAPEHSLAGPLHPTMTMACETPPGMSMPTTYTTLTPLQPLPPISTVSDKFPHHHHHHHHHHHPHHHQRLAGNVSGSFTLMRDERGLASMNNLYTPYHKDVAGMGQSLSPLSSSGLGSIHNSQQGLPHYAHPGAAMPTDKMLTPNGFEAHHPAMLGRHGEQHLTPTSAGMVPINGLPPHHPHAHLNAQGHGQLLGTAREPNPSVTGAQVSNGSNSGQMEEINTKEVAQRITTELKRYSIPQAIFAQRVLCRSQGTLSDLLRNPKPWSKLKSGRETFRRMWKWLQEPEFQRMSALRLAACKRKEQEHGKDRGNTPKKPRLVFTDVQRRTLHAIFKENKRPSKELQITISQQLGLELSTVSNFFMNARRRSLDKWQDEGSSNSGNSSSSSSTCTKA

Test system in one assay: not listed separately
Briefly: ATG_M_06_CIS: Attagene CIS-FACTORIAL HepG2 Assay for M06 Transcription Factor (Internal Marker) (AID 2282950). The note with it: HepG2 Attagene CIS-FACTORIAL M06 internal marker reporter; actives raise or lower the signal. The essentials: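 HepG2 liver cells, 24 h exposure. Reporter transcripts from transfected cis-element constructs quantified by RT-PCR/capillary electrophoresis fluorescence. Bidirectional curve fit against DMSO.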
As to `Nc1ccc2c(c1)C(=O)c1ccccc1C2=O`, the molecule was called inactive.

Regarding `CC(=O)C(C)=CC1C(C)=CCCC1(C)C` (stereo unspecified), the molecule was classed as inactive.

For `CCCCCCC(=O)OCC`, the molecule was classed as inactive.

With `CCCCN(CCCC)CCCC`, the molecule was called inactive.

Consider `Cc1nc(C)nc(N2C[C@@H](C)N(c3ccnc([C@@H](C)O)n3)[C@@H](C)C2)n1`, for which the molecule was classed as inactive.

With `CC(=O)OCCOCCOCCOC(C)=O`, the molecule was classed as inactive.

Regarding `CCOC(=O)CCC(=O)OCC`, the call was inactive.

Take `CC(=O)Oc1ccccc1C(=O)O`: the molecule was called inactive.

Turning to `CC(=O)OC/C=C(\C)CCC=C(C)C`, the outcome was inactive.

In the case of `CC(C)c1ccc(C(=O)N=C(N)N)cc1S(C)(=O)=O`, the result was inactive.

In the case of `Cc1ccc(Cl)cc1`, the call was inactive.

In the case of `C[Si]1(C)O[Si](C)(C)O[Si](C)(C)O[Si](C)(C)O1`, the call was inactive.

Take `C=CCc1ccc(O)c(OC)c1`: the call was inactive.

Regarding `COc1cccc2c1C(=O)c1c(O)c3c(c(O)c1C2=O)C[C@@](O)(C(=O)CO)C[C@@H]3O[C@H]1C[C@H](N)[C@H](O)[C@H](C)O1`, the result was inactive.

As to `Cc1cccc(C)c1O`, the molecule was classed as inactive.

For `CCCCCC(=O)O`, the call was inactive.

As for `Oc1ccc2ccccc2c1N=Nc1ccccc1`, the call was inactive.

`NS(=O)(=O)c1cc2c(cc1Cl)NCNS2(=O)=O`: the molecule was called inactive.

For `Cc1ccccc1Cl`, the result was inactive.

In the case of `COc1ccc2c(c1)c(CC(=O)O)c(C)n2C(=O)c1ccc(Cl)cc1`, the result was inactive.

On to `Cc1cccc(Nc2cc(Cl)nc(SCC(=O)O)n2)c1C`, for which the outcome was inactive.

In the case of `CCOC(=O)C(C)(C)Oc1ccc(Cl)cc1`, the molecule was called inactive.

As for `CCCCOC(=O)CCCCCCCCC(=O)OCCCC`, the molecule was classed as inactive.

With `CCc1c(C(=O)NN2CCCCC2)nn(-c2ccc(Cl)cc2Cl)c1-c1ccc(Br)cc1`, the result was inactive.

For the molecule `Oc1ccc2c(c1)OC[C@@H](N1CCC(O)(c3ccc(F)cc3)CC1)[C@H]2O`, the molecule was classed as inactive.

Take `O=C(O)CCCCC(=O)O`: the molecule was classed as inactive.

In the case of `CCCCCCCCCCCCCCCCCC(=O)O`, the outcome was inactive.

As to `CCCCCCCCCCCC(=O)OC`, the call was inactive.

On to `O=C(N[C@@H](Cc1ccccc1)[C@@H](O)C(=O)N1C[C@@H](O)[C@@H](O)C1)c1cc2cc(Cl)ccc2[nH]1`, for which the call was inactive.

With `CCCCCCCC=O`, the outcome was inactive.

Another assay addresses Hypoxia-inducible factor 1-alpha (Homo sapiens) (UniProt Q16665). Briefly: ATG_HIF1a_CIS: Attagene CIS-FACTORIAL HepG2 Assay for human Hypoxia Inducible Factor 1 (HIF1A) (AID 2282951). Particulars: HepG2 Attagene cis-factorial HIF1a reporter transcription; actives raise or lower the signal. Summed up:
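Dosed 24 h, transfected HepG2 cells yielded total RNA whose reporter transcripts were RT-PCR-amplified and sized by capillary electrophoresis using fluorescent labelling; DMSO defined baseline, with gain and loss of signal both fitted.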
Regarding `Nc1ccc2c(c1)C(=O)c1ccccc1C2=O`, the call was inactive.

Take `CC(=O)C(C)=CC1C(C)=CCCC1(C)C` (stereo unspecified): the result was inactive.

As to `CCCCCCC(=O)OCC`, the call was inactive.

As to `CCCCN(CCCC)CCCC`, the result was inactive.

Regarding `Cc1nc(C)nc(N2C[C@@H](C)N(c3ccnc([C@@H](C)O)n3)[C@@H](C)C2)n1`, the outcome was inactive.

As usually defined, the AC50 is the midpoint of the concentration-response curve, whichever way the signal moves. Consider `CC(=O)OCCOCCOCCOC(C)=O`, for which the AC50 is 39.4 µM (active).

As for `CCOC(=O)CCC(=O)OCC`, the result was inactive.

With `CC(=O)OC/C=C(\C)CCC=C(C)C`, the outcome was inactive.

In the case of `CC(C)c1ccc(C(=O)N=C(N)N)cc1S(C)(=O)=O`, the call was inactive.

Regarding `Cc1ccc(Cl)cc1`, the AC50 was 57.2 µM (active).

On to `C[Si]1(C)O[Si](C)(C)O[Si](C)(C)O[Si](C)(C)O1`, for which the molecule was classed as inactive.

For the molecule `C=CCc1ccc(O)c(OC)c1`, the call was inactive.

For the molecule `COc1cccc2c1C(=O)c1c(O)c3c(c(O)c1C2=O)C[C@@](O)(C(=O)CO)C[C@@H]3O[C@H]1C[C@H](N)[C@H](O)[C@H](C)O1`, the half-maximal activity concentration (AC50) was 1.23 µM (active).

Regarding `Cc1cccc(C)c1O`, the molecule was classed as inactive.

On to `CCCCCC(=O)O`, for which the outcome was inactive.

Consider `Oc1ccc2ccccc2c1N=Nc1ccccc1`, for which the AC50 was 1.24 µM (active).

`Cc1ccccc1Cl`: the call was inactive.

As for `COc1ccc2c(c1)c(CC(=O)O)c(C)n2C(=O)c1ccc(Cl)cc1`, the call was inactive.

For `CCCCOC(=O)CCCCCCCCC(=O)OCCCC`, the call was inactive.

As to `CCc1c(C(=O)NN2CCCCC2)nn(-c2ccc(Cl)cc2Cl)c1-c1ccc(Br)cc1`, the AC50 is 0.387 µM (active).

Take `Oc1ccc2c(c1)OC[C@@H](N1CCC(O)(c3ccc(F)cc3)CC1)[C@H]2O`: the outcome was inactive.

For `O=C(O)CCCCC(=O)O`, the call was inactive.

As to `CCCCCCCCCCCCCCCCCC(=O)O`, the molecule was classed as inactive.

Turning to `CCCCCCCCCCCC(=O)OC`, the call was inactive.

As to `O=C(N[C@@H](Cc1ccccc1)[C@@H](O)C(=O)N1C[C@@H](O)[C@@H](O)C1)c1cc2cc(Cl)ccc2[nH]1`, the outcome was inactive.

As to `CCCCCCCC=O`, the result was inactive.

In a further assay the target is Hepatocyte nuclear factor 6 (Homo sapiens) (UniProt Q9UBC0). Briefly: ATG_HNF6_CIS: Attagene CIS-FACTORIAL HepG2 Assay for human Hepatocyte Nuclear Factor 6 (HNF6) (AID 2282952). The note with it: HepG2 Attagene cis-factorial HNF6 reporter transcription; actives raise or lower the signal. The essentials:
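Multiplexed mRNA reporter assay in transfected HepG2; 24 h dosing; RT-PCR plus capillary electrophoresis fluorescence; DMSO-referenced bidirectional curve fitting.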
Turning to `Nc1ccc2c(c1)C(=O)c1ccccc1C2=O`, the result was inactive.

On to `CC(=O)C(C)=CC1C(C)=CCCC1(C)C` (stereo unspecified), for which the result was inactive.

For `CCCCCCC(=O)OCC`, the call was inactive.

In the case of `CCCCN(CCCC)CCCC`, the molecule was called inactive.

Regarding `Cc1nc(C)nc(N2C[C@@H](C)N(c3ccnc([C@@H](C)O)n3)[C@@H](C)C2)n1`, the molecule was called inactive.

As for `CC(=O)OCCOCCOCCOC(C)=O`, the molecule was classed as inactive.

As to `CCOC(=O)CCC(=O)OCC`, the molecule was called inactive.

On to `CC(=O)Oc1ccccc1C(=O)O`, for which the result was inactive.

Consider `CC(=O)OC/C=C(\C)CCC=C(C)C`, for which the outcome was inactive.

Take `CC(C)c1ccc(C(=O)N=C(N)N)cc1S(C)(=O)=O`: the call was inactive.

As for `Cc1ccc(Cl)cc1`, the call was inactive.

Take `C[Si]1(C)O[Si](C)(C)O[Si](C)(C)O[Si](C)(C)O1`: the outcome was inactive.

Take `C=CCc1ccc(O)c(OC)c1`: the molecule was classed as inactive.

In the case of `COc1cccc2c1C(=O)c1c(O)c3c(c(O)c1C2=O)C[C@@](O)(C(=O)CO)C[C@@H]3O[C@H]1C[C@H](N)[C@H](O)[C@H](C)O1`, the molecule was called inactive.

For the molecule `Cc1cccc(C)c1O`, the molecule was classed as inactive.

`CCCCCC(=O)O`: the outcome was inactive.

As for `Oc1ccc2ccccc2c1N=Nc1ccccc1`, the result was inactive.

For the molecule `NS(=O)(=O)c1cc2c(cc1Cl)NCNS2(=O)=O`, the result was inactive.

With `Cc1ccccc1Cl`, the molecule was called inactive.

Turning to `COc1ccc2c(c1)c(CC(=O)O)c(C)n2C(=O)c1ccc(Cl)cc1`, the molecule was called inactive.

As to `Cc1cccc(Nc2cc(Cl)nc(SCC(=O)O)n2)c1C`, the molecule was called inactive.

In the case of `CCOC(=O)C(C)(C)Oc1ccc(Cl)cc1`, the outcome was inactive.

For the molecule `CCCCOC(=O)CCCCCCCCC(=O)OCCCC`, the call was inactive.

Regarding `CCc1c(C(=O)NN2CCCCC2)nn(-c2ccc(Cl)cc2Cl)c1-c1ccc(Br)cc1`, the result was inactive.

For `Oc1ccc2c(c1)OC[C@@H](N1CCC(O)(c3ccc(F)cc3)CC1)[C@H]2O`, the molecule was called inactive.

As to `O=C(O)CCCCC(=O)O`, the molecule was called inactive.

Consider `CCCCCCCCCCCCCCCCCC(=O)O`, for which the call was inactive.

For the molecule `CCCCCCCCCCCC(=O)OC`, the molecule was called inactive.

For the molecule `O=C(N[C@@H](Cc1ccccc1)[C@@H](O)C(=O)N1C[C@@H](O)[C@@H](O)C1)c1cc2cc(Cl)ccc2[nH]1`, the result was inactive.

As to `CCCCCCCC=O`, the molecule was called inactive.

The values above are taken from PubChem BioAssay (EPA / NIEHS).
